Screening data deposited in PubChem by National Center for Advancing Translational Sciences (NCATS).
LmPK inhibitor: blocks Leishmania mexicana pyruvate kinase activity | purified LmPK, Kinase-Glo ATP luminescence, 1 h | Potency, µM (series often up to 57.5 µM), for inactives: at the top dose activity change, negative = inhibition, usual class: inhibitors | hit rate 0.37% among 290,000 | AID 1721; note: potency is the fitted concentration of half-maximal effect; % is set by controls: 0 for no effect and ±100 for the full control effect
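In 50 mM imidazole pH 7.2 with 7 mM MgCl2, LmPK (0.1 nM) turned over PEP (0.5 mM) and ADP (0.1 mM) for 1 h at room temperature. Luciferase read-out of ATP.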
Shiga toxin inh: blocks Shiga toxin action in Vero cells. Vero cells, Shiga toxin protein synthesis inhibition reporter. inhibition, % at 38.7 µM. hit rate 9.2% among 290,000; in the data active = inhibition mostly above about 28%, no sharp cut-off; inactive = mostly below about 43%; note: 0% is about no effect
FBPA Giardia inh: Giardia lamblia aldolase inhibition. AID 2451. Potency, µM (highest dose often 59.6 µM), without a hit: at the top dose activity, negative = inhibition, actives largely listed as inhibitors. purified Giardia FBPA. hit rate 0.71% among 290,000; note: potency is the fitted concentration of half-maximal effect; % is set by controls: 0 for no effect and ±100 for the full control effect; nearly all actives have a fitted effect of over 55% in size
Target sequence (A8B2U2 whole entry, looked up): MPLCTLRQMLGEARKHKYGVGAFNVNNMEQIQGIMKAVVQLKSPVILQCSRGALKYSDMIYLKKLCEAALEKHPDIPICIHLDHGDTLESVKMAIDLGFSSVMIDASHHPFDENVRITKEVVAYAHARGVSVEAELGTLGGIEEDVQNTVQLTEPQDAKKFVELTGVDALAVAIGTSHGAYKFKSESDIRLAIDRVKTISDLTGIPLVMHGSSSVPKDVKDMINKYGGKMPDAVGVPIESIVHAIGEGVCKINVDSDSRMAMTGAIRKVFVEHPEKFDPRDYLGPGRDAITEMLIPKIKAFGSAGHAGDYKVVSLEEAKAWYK
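Giardia FBPA (40 nM reagent) was preincubated 10 min at RT with compound (up to 57.5 uM final), then substrate plus GAPDH/TPI/NAD/arsenate coupling system with diaphorase/resazurin was added; resorufin fluorescence (525/598 nm) was read after 20 min.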
CHX counter: counter-screen hit for Shiga toxin inhibitors, cycloheximide. hit rate 12% among 300,000. cell reporter, cycloheximide protein synthesis inhibition counterscreen. max response, %; in the data active = max response mostly above about 13%, no sharp cut-off; inactive = mostly below about 14%; note: read at 38.3 µM for the half of the compounds with a filed dose; 0% is about no effect
TbPYK inhibitor: T. brucei pyruvate kinase inhibition; Potency, µM (titrated, usually from 76.8 µM), inactives show top-dose activity, negative = inhibition, usual class: inhibitors; Q57TT1; TbPYK enzyme, Kinase-Glo Plus ATP luminescence, 45 min; hit rate 0.12% among 410,000; AID 624173; note: potency is the fitted concentration of half-maximal effect; % is set by controls: 0 for no effect and ±100 for the full control effect; nearly all actives have a fitted effect of over 50% in size
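Activity of T. brucei pyruvate kinase was followed by Kinase-Glo Plus luminescence after the enzyme reacted 45 min at room temperature with 130 uM ADP (final) and substrate. Test compounds were added before ADP at multiple concentrations.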
Sm TGR inh: inhibitors of Schistosoma mansoni thioredoxin glutathione reductase | Q962Y6 | purified TGR, DTNB reduction, TNB absorbance 405 nm | Potency, µM (series often up to 114 µM), for the others: at the top dose activity change, negative = inhibition, most hits filed as inhibitors | hit rate 3% among 360,000; note: potency is the fitted concentration of half-maximal effect; % is set by controls: 0 for no effect and ±100 for the full control effect; nearly all actives have a fitted effect of over 60% in size
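First, TGR (20 nM dispensed) and NADPH were mixed with compound. Second, a 15 min room-temperature incubation followed. Third, further NADPH and then DTNB were added to start the reaction. Finally, TNB absorbance was monitored kinetically.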
An asterisk follows results filed as active; ? = inconclusive; nt = not tested or not shown; [ ] = remark or other dose. The sample as a whole holds a higher share of hits than the screen did. Unless noted, calls come from the whole dose curve; as a rule, active = well fitted curve in the direction sought with a large enough effect; inconclusive = small, poorly fitted or top-dose-only effect, or another doubt; inactive = no such curve, though single readings can be large; an effect the other way counts as inactive or inconclusive.

SMILES	LmPK inhibitor	Shiga toxin inh	FBPA Giardia inh	CHX counter	TbPYK inhibitor	Sm TGR inh
Cc1ccc2oc(=O)n(CCOc3ccccc3C)c2c1	4.4%	-5.8	-2.4%	-0.5	0.4%	2.8%
Clc1ccc(C=NN2CCCCCC2)c(Cl)c1	nt	nt	nt	nt	-3.6%	nt
Cc1ccccc1CCNC(=O)c1cc2ccccn2n1	nt	nt	nt	nt	-2.0%	9.6%
Cc1ccc(Cl)cc1NC(=O)CN1C(=O)CSc2ccc(S(=O)(=O)N3CCCC3)cc21	nt	nt	nt	nt	-3.1%	-2.4%
CC[C@H](Cc1c(I)cc(I)c(N)c1I)C(=O)O	nt	nt	2.8%[21.7 µM]	nt	1.3%[33.2 µM]	nt
COc1ccc(Nc2ncccc2C(=O)O)cc1	-4.0%	111.9*	-1.8%	46.8*	-4.3%	-3.9%
O=C(O)CC/C(=C\c1ccc(Cl)c([N+](=O)[O-])c1)c1nc2ccccc2s1	5.6%	6.9	4.5%	5.0	5.0%	-2.4%
Cc1ccc([N+](=O)[O-])cc1NC(=S)NC(=O)C(C)(C)C	4.8%	33.7	16.8%	14.0*	-5.9%	44.7µM*
COc1ccc2c(c1OC)C(=O)OC2N1C(=O)CC[C@H]1C(=O)Nc1ccc2c(c1)OCO2 (stereo partly drawn)	-11.9%	24.5	19.9%	11.7	3.6%	-1.8%
O=C(Nc1cccc(Cl)c1)c1cccnn1	-1.6%	24.9	-4.1%	21.9	0.8%	3.6%
CCOC(=O)c1ccc(Nc2ccc(-c3ccc(OC)c(OC)c3)nn2)cc1	0.8%	-3.4	-8.6%	1.4	0.5%	0.0%
O=C1NC(=O)/C(=C\c2ccc(Sc3ccc(Cl)cc3)o2)N1	0.5%	-15.0	-5.2%	-2.7	-8.9%	50.1µM*
COC1CCN(C(=O)c2ccc3oc(C(C)C)nc3c2)CC1	-1.9%	19.6*	9.6%	22.8*	0.8%	-13.9%
N#CC(C#N)=C1c2cc(S(=O)(=O)NCCO)ccc2-c2ccc(S(=O)(=O)NCCO)cc21	4.3%	-10.4	?	-2.5	5.4%	4.47µM*
N/C(=N\OC(=O)CCCc1ccccc1)c1ccccc1	-17.5%	26.5	nt	31.4*	-2.5%	3.3%
CCc1cc2c(=O)c(-c3nc(C)cs3)coc2cc1O	-12.7%	37.8*	-9.7%	34.3*	-2.8%	2.7%
O=c1[nH]c(=O)n(-c2cccc3ccccc23)c(O)c1C=NCCCn1ccnc1	5.6%	-20.0	4.4%	-2.4	-22.9%	?
CCOC(=O)C1CCN(c2ncnc3c(C)csc23)CC1	-11.4%	66.8*	4.7%	48.1*	-0.6%	5.5%
CCc1cc(C(=O)O)c(NC(=O)/C=C/c2ccc(OC)c(OC)c2)s1	0.5%	-8.5	0.9%	-2.6	-0.2%	-3.3%
COc1ccc(C(=O)Nc2ccccc2C(=O)NC(Cc2ccc(O)cc2)C(=O)NNC(=O)c2ccccc2)cc1 (stereo not drawn)	-1.2%	-1.5	-4.5%	19.9*	0.2%	-10.0%
C[C@H]1CN([C@@H](C)CO)C(=O)CCCn2nncc2CO[C@@H]1CN(C)Cc1cccc(C(=O)O)c1	nt	nt	nt	nt	4.7%	nt
COc1ccc(C(c2oc(CO)cc(=O)c2O)c2oc(CO)cc(=O)c2O)cc1	2.5%	17.8	-17.1%	0.7	-0.9%	35.5µM*
O=C(NC(=S)Nc1ccc2c(c1)OCCO2)c1ccccc1F	-6.2%	144.9*	-2.4%	40.9*	4.9%	?
CCOc1ccc(CCNC(=O)c2ccc3ccccc3n2)cc1OCC	-0.9%	52.7*	nt	43.9*	4.9%	2.0%
CCN(CC)c1ccc(-c2n[nH]c(=S)n2-c2ccccc2C)cc1	-4.1%	37.9	9.1%	-1.7	?	-1.6%
SMILES	LmPK inhibitor	Shiga toxin inh	FBPA Giardia inh	CHX counter	TbPYK inhibitor	Sm TGR inh
Cc1cc(N2C(=O)C(=O)/C(=C(/O)c3ccccc3)C2c2cccs2)no1 (stereo not drawn)	-4.1%	12.6	15.0%	-3.4	2.4%	39.8µM*
Cc1noc(C)c1-c1ccc2ncnc(NCC3CCN(C)CC3)c2c1	nt	21.0	-0.2%	28.2	nt	nt
COc1ccc(NC(=O)CNS(=O)(=O)c2ccc(Cl)cc2)cc1	0.9%	23.4	-1.2%	16.3*	-4.5%	-2.5%
CC(=O)OCCN(C)c1cc(SC(C)C)c2nonc2c1[N+](=O)[O-]	-7.9%	10.6	-27.3%	-4.6	-14.3%	0.708µM*
COc1ccc(C(C2C(=O)CC(C)(C)CC2=O)C2C(=O)CC(C)(C)CC2=O)cc1COCC(F)(F)F	1.5%	-7.3	-1.0%	3.9	-18.8%	39.8µM*
CCCOC(=O)c1c(NC(=O)c2nc3ncccn3n2)sc(C(=O)OCC)c1C	nt	nt	nt	nt	-0.8%	19.9%
COC(=O)/C(=C\Nc1ccc(Cl)cc1Cl)NC(=O)c1ccccc1	8.5%	3.4	-4.2%	-2.4	-2.9%	0.1%
CCOc1ccc(NC(=S)N(Cc2ccc(N(C)C)cc2)Cc2ccco2)cc1	2.5%	30.4*	-3.3%	16.2*	4.7%	9.4%
CC(C)CNc1nc(C#N)nc(Nc2ccccc2)n1	nt	nt	1.9%	nt	nt	nt
C[C@H](NC(=O)[C@@H](N)Cc1ccc(O)cc1)C(=O)NCC(=O)N[C@H]1CSSC[C@@H](C(=O)O)NC(=O)[C@H](CO)NC(=O)[C@H]([C@@H](C)O)NC(=O)[C@H](Cc2ccccc2)NC(=O)[C@H]([C@@H](C)O)NC(=O)[C@H](CCCCN)NC(=O)[C@H](Cc2c[nH]c3ccccc23)NC(=O)[C@H](Cc2ccccc2)NC(=O)[C@H](Cc2ccccc2)NC(=O)[C@H](CC(N)=O)NC(=O)[C@H](CCCCN)NC1=O	nt	-6.1	5.0%	-4.5	nt	nt
Clc1ccccc1/C=C/c1ccnc2ccccc12	3.1%	62.8*	5.7%	45.7*	7.0%	14.6%
COC1=C/C(=C/c2c(O)c(C#N)c3ccccn23)C=CC1=O	?	72.9*	?	56.0*	?	?
O=C(NC1CCN(C(=S)Nc2ccccc2)CC1)C1CCCCC1	-1.5%	-6.7	-2.7%	1.3	2.5%	-7.3%
COc1ccc(NC(=S)N(Cc2ccc(N(C)C)cc2)Cc2ccco2)cc1	0.9%	17.0	-0.4%	13.6*	4.1%	-14.5%
Cc1ccc(NC(=O)CCCn2nc(C)c3sc4ccccc4c3c2=O)c(Cl)c1	nt	nt	nt	nt	4.3%	-1.1%
Cn1ncc([N+](=O)[O-])c1C(=O)Nc1ccc2c(c1)OCCO2	0.0%	53.8*	2.0%	32.6*	-4.3%	12.7%
CCCCn1c(C)c(C(=O)OCC)c2c(CN3CCCC3)c(O)ccc21	-2.1%	17.9	-0.9%	1.2	-11.4%	3.5%
O=C(N/N=C/C=C/c1ccccc1)c1n[nH]c2c1CCC2	5.9%	20.6	1.6%	15.4*	3.3%	-9.7%
CCOc1ccc(NC(=S)NC(=O)/C=C/c2ccco2)cc1	0.7%	nt	-3.7%	13.2*	-7.6%	22.4µM*
C=CCNC(=S)Nc1ccc(Cl)cc1	3.6%	12.3	-11.3%	10.1	-10.4%	-13.1%
Cn1c(=O)c(C(=O)NCC2CCCO2)c(O)c2ccccc21 (stereo not drawn)	-10.2%	45.4	-11.7%	26.9*	-2.7%	-4.2%[57.1 µM]
Cc1ccc2[nH]c3ccccc3c(=O)c2c1	-4.2%	48.5*	11.8%	28.0*	-0.1%	?
CC1=C(C(=O)N2CCCCCC2)CC(CC(=O)NCCN2CCOCC2)C(=O)N1Cc1ccc(F)cc1 (stereo not drawn)	nt	nt	nt	nt	1.2%	nt
Nc1c(-c2ccc(Cl)cc2)cnn1-c1ccccc1	-3.1%	114.4*	3.4%	37.2*	3.1%	8.5%
O=C(CNc1ccccc1)Nc1ccc(F)cc1	-12.3%	118.3*	?	75.1*	2.6%	-0.7%
